The target in this assay is Eukaryotic translation initiation factor 4H (Homo sapiens) (UniProt Q15056). The experiment in a line: eIF4H binding inhibition – biochemical, uHTS, fluorescence polarization, translation initiation inhibitor project, primary screen (AID 2012).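 Note: calls also rest on retests at 20 µM and on dose response follow-up.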 Particulars: eIF4H fluorescence polarization binding assay, stronger effect = higher value. Background: In fluorescence polarisation assays a small probe gives low polarisation when free and higher when bound to something large.

In all, about 290,000 compounds went through this assay and about 2,700 (0.93%) were called active. The rule behind the calls is not given here. For the sample, actives were picked, then their nearest neighbours and some compounds at random.

45 compounds from PubChem BioAssay AID2012 (Sanford-Burnham Center for Chemical Genomics, 2009) can be followed below.

Take `FC(F)(F)C1CCCN(c2nsc3ccccc23)C1` (stereo not drawn): the inhibition (commonly the drop in the measured response relative to a control, in per cent) (at 35 µM) was -3.8% (inactive). For the compound `Cc1ccc(-c2n[nH]c(=S)n2/N=C/c2cc3c(cc2[N+](=O)[O-])OCO3)cc1`, the inhibition (at 35 µM) is 29.5% (inactive). With `O=C(COc1ccc(/C=N/NC(=O)c2ccc(O)cc2)cc1)Nc1ccc([N+](=O)[O-])cc1`, the inhibition by setting is: (at 35 µM) -1.7% (active); (confirmation average, at 20 µM) 85.6%.

As to `Cc1cccn2c(=O)c3cc(C(=O)NCC4CCCO4)c(=N)n(Cc4ccc(F)cc4)c3nc12` (stereo not drawn), the inhibition (at 35 µM) was -14.9% (inactive). `O=C(OCc1cc2ccccc2[nH]c1=O)c1cccnc1`: the inhibition (at 35 µM) was -7.3% (inactive).

Turning to `O=C(CSc1ccc(-c2ccccn2)nn1)Nc1ccccc1`, under “at 35 µM”, the inhibition is -8.7% (inactive). Same read-out and setting: the figure for `COc1ccc(Cl)cc1NC(=O)CCS(=O)(=O)c1ccc(Br)cc1` is 84.2% (active); for `CCC(C)(C)NC(=O)C(c1ccc(O)cc1)N(Cc1ccco1)C(=O)CCC(=O)Nc1ccccn1` (stereo not drawn) it is -7% (inactive). Same read-out and setting: the figure for `Cc1ccc(NC(=S)Nc2ccc(F)cc2)cc1` is -11.3% (inactive); for `CCc1nnc(NC(=O)c2nc3nccc(C)n3n2)s1` it is -4% (inactive).

Take `CCS(=O)(=O)N1CCC(N2CCN(c3ccccc3)CC2)CC1`: the inhibition (at 35 µM) is 7.8% (inactive). In the case of `O=S1(=O)CCN(Cc2ccccc2Cl)CC1`, the inhibition runs as follows: (at 35 µM) 56.9% (active); (confirmation average, at 20 µM) 81.5%.

Consider `CCN(CC)CCOc1ccc2c(c1)C(=NNC(=O)c1ccccn1)c1cc(OCCN(CC)CC)ccc1-2`, for which the inhibition was -3% (active) (at 35 µM) and 83.6% (confirmation average, at 20 µM).

Take `O=C(c1ccc(Br)o1)N(c1ccccn1)C1CCCCC1`: the inhibition (at 35 µM) was 55.5% (active) and the inhibition (confirmation average, at 20 µM) was found to be 99.6%. As to `Cc1ccc(NC(=O)c2ccc(Oc3ncccn3)cc2)cc1`, for the setting “at 35 µM”, the inhibition was 0.1% (inactive). Still for that read-out and setting: the figure for `Cc1ccc(-c2csc(N(Cc3ccco3)C(=O)c3cccs3)n2)cc1` is -15.6% (inactive); for `O=C(NCc1ccco1)/C(=C/c1ccco1)NC(=O)c1ccccc1` it is 3.9% (inactive). Regarding `NC(=O)c1c(NC(=O)CSc2nnc(-c3ccco3)n2N)sc2c1CCCC2`, the inhibition runs as follows: (at 35 µM) 65.9% (active); (confirmation average, at 20 µM) 96.5%.

As for `O=C(NCC(=O)N1CCN(c2ccccc2O)CC1)c1ccc2ccccc2c1`, the inhibition (at 35 µM) is 6% (inactive).

With `CCCNC(=O)CSc1nc(Cc2ccccc2)nc2ccccc12`, the inhibition (at 35 µM) is -6.2% (inactive). Turning to `Cc1cc(=O)[nH]c(SCc2cc(Cl)ccc2OC(F)F)n1`, the inhibition (at 35 µM) was -16.4% (inactive). Still for that read-out and setting: the figure for `O=C(Nc1ncc2c(n1)CC(c1ccco1)CC2=O)c1ccc(Cl)cc1` (stereo not drawn) is 83.6% (active); for `O=C1CC(N2CCN(c3ccc(F)cc3)CC2)C(=O)N1c1ccccc1` (stereo not drawn) it is -4% (inactive); for `C=CCOc1cccc(CNCc2cccnc2)c1` it is 10.5% (inactive).

In the case of `COc1cc(/C=N/O)ccc1OCc1ccc([N+](=O)[O-])cc1`, under “at 35 µM”, the inhibition is 0.1% (inactive). The same measure, in the same setting: the value for `COc1ccc(CCNC(=O)C(=O)NCC2OCCN2S(=O)(=O)c2cccs2)cc1OC` (stereo not drawn) was -4.1% (inactive).

Regarding `O=S(=O)(c1ccc(Br)cc1)c1nc(-c2ccccc2)oc1N1CCOCC1`, the inhibition (at 35 µM) is -5.9% (inactive).

Regarding `CCOc1c(OC)cccc1C(=O)NCC1(c2ccccc2)CCCC1`, under “at 35 µM”, the inhibition is -6% (inactive).

With `O=C(NNS(=O)(=O)c1ccc(F)cc1)c1ccc([N+](=O)[O-])cc1Cl`, where the note is “at 35 µM”, the inhibition is -5.4% (inactive). For the compound `COc1ccccc1OCc1ccc(C(=O)NC(C)c2ccccc2)o1` (stereo not drawn), the inhibition (at 35 µM) is -6.4% (inactive). Same read-out and setting: the figure for `O=S(=O)(c1ccc(Cl)cc1)c1nc(-c2ccccc2F)oc1NCCN1CCOCC1` is -7.4% (inactive); for `COc1ccc(C(=O)NC(=S)N2CCCCC2c2cccnc2)cc1OC` (stereo not drawn) it is 2% (inactive); for `O=C(NC1CCCC1)C(c1ccc(Cl)cc1)N(C(=O)c1csnn1)C1CC1` (stereo not drawn) it is -6.1% (inactive). In the case of `Cc1cc(/C=C2/C(=N)N3C(=NC2=O)SN=C3S(C)(=O)=O)c(C)n1-c1ccccc1`, the inhibition is, setting by setting: (at 35 µM) 93.3% (inactive); (confirmation average, at 20 µM) -7.9%.

In the case of `COc1cc2c(C(=O)N3CCN(C)CC3)c(CSc3ccccc3)n(C)c2cc1Br`, the inhibition (at 35 µM) was 1.1% (active) and the inhibition (confirmation average, at 20 µM) came out at 81.5%.

As for `COc1ccc(/C=C2\SC(=S)N(CCCC(=O)NC3CCCC3)C2=O)cc1OC`, the inhibition (at 35 µM) was 48.7% (inactive). Same read-out and setting: the value for `COc1ccc(C)cc1Nc1nc(C)nc2c1oc1ccccc12` was -11.2% (inactive). For `Nc1ccc(S(=O)(=O)NC(=O)c2ccccc2)cc1`, the inhibition is -6.9% (active) (at 35 µM) and 95.5% (confirmation average, at 20 µM). In the case of `CC(/C=N/NC(=O)c1ccncc1)=C\c1ccco1`, the inhibition (at 35 µM) was 25.2% (inactive).

In the case of `CCN(CC(=O)NCc1cccs1)C(=O)c1ccccc1F`, the inhibition (at 35 µM) is -2.7% (inactive). The same measure, in the same setting: the value for `Cc1nc(NC(=O)c2ccc3c(c2)OCCO3)ccc1Br` was -4.6% (inactive); that for `O=C1c2ccccc2C(=O)N1CCOc1ccc(F)cc1` was 0.9% (inactive); that for `O=C(N/N=C/c1ccc(OCc2ccccc2)cc1)c1ccc(O)cc1` was -5.8% (inactive). The same measure, in the same setting: the value for `CCN(CC(=O)Nc1ccc(C)c(S(=O)(=O)N(C)C)c1)Cc1ccccc1` was 6.5% (inactive). As for `CCC(C)Cn1c(O)cc2nn(-c3nc4ccccc4s3)c(=O)c-2c1C` (stereo not drawn), for the setting “at 35 µM”, the inhibition is 89.6% (active).
